Reference: PubChem BioAssay AID1851 (National Center for Advancing Translational Sciences (NCATS), 2009)
The whole screen tested about 16,000 compounds, of which about 2,600 (16%) were called active. Roughly 20% stayed inconclusive and do not appear here. The list is a sample of the results. A number with no mark means an inactive call. Calls follow the shape of the dose curve; as a rule, active = well fitted curve in the direction sought with a large enough effect; inconclusive = small, poorly fitted or top-dose-only effect, or effect the other way; inactive = no such curve, though single readings can be large or run the other way.

molecular target: Cytochrome P450 2D6 (Homo sapiens) (UniProt P10635); experiment: Cytochrome panel assay with activity outcomes; conditions: recombinant CYP, pro-luciferin dealkylation, luminescence, p450-cyp2d6; series mostly up to 57.1 µM; activity, negative = inhibition: at the top concentration
% is scaled to controls: 0 for no effect and ±100 for the full control effect.

Sequence of Cytochrome P450 2D6 (Homo sapiens) (P10635 whole entry, looked up): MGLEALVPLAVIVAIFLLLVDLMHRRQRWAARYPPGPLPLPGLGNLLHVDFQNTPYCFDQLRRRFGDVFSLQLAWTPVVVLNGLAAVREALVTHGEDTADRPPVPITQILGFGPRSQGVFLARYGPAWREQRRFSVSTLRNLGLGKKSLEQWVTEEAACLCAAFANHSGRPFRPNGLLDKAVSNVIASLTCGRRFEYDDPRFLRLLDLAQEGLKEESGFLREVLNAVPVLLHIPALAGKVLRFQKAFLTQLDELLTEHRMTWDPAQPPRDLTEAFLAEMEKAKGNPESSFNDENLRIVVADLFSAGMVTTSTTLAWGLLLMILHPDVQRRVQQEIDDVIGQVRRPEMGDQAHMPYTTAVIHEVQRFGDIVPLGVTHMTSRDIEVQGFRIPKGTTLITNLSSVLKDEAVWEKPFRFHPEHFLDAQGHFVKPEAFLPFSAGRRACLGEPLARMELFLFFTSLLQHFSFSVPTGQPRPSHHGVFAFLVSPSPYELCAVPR

Question: `COc1ccc(Oc2ncc3nc(C)c(=O)n(C[C@H]4CCCO4)c3n2)cc1` was tested. Which “activity, negative = inhibition” value did it give?
Answer: -9.23%

Question: How did the activity, negative = inhibition turn out when `O=C1[C@H]2CCn3c(=O)n(-c4ccccc4)c(=O)n3[C@H]2[C@H](O)[C@H]2O[C@@H]12` was run?
Answer: -6.63% [at 11.4 µM]

Question: For `CN(Cc1ccccc1)C(=O)CC(c1ccccc1)c1cc(Cl)ccc1O` (stereo not drawn), which AC50 is on record?
Answer: 8.91 µM (active)

Question: `CCn1c(CC(=O)Nc2ccc(C)cc2)nnc1SCC(=O)NCCc1ccccc1` was tested. Which “activity, negative = inhibition” value did it give?
Answer: -19%

Question: How did the “activity, negative = inhibition” value turn out when `COC(=O)Nc1nc2ccc(C(=O)c3cccs3)cc2[nH]1` was run?
Answer: 0.0102%

Question: With `CC(C)[C@H](NC(=O)OC(C)(C)C)[C@@H](O)CC(=O)C(C)(C)C` as the compound, how does the activity, negative = inhibition read?
Answer: 3.85% [at 11.4 µM]

Question: For `CC(=O)[C@@]1(O)CC[C@H]2[C@H]3C[C@@H](C)C4=CC(=O)C=C[C@]4(C)[C@@]3(F)[C@@H](O)C[C@]21C`, which activity, negative = inhibition is on record?
Answer: -0.238% [at 25.6 µM]

Question: Which “activity, negative = inhibition” value does the source give for `C/C(=N\N=C1\NC(=O)CC(C(=O)O)S1)c1cccs1` (stereo not drawn) here?
Answer: -14.7%

Question: With `CC1CCCN(C(=O)c2sc3cc([N+](=O)[O-])ccc3c2Cl)C1` (stereo not drawn) as the compound, how does the AC50 read?
Answer: 10 µM (active)

Question: `COc1ccc(-n2c(=O)c(C)nc3cnc(Nc4cccc(OC)c4)nc32)cc1` was tested. Which “activity, negative = inhibition” value did it give?
Answer: -12.9%

Question: `CCOc1[nH]n(-c2ccc(Cl)cc2)c(=O)c1C=Nc1ccc(O)cc1` was tested. Which “activity, negative = inhibition” value did it give?
Answer: 11.1%

Question: With `Cc1nc2ncnn2c(C)c1CCC(=O)NCc1ccccc1` as the compound, how does the “activity, negative = inhibition” value read?
Answer: -10.6%

Question: With `Nc1ccc2[nH]cc(CCC(=O)O)c2c1` as the compound, how does the “activity, negative = inhibition” value read?
Answer: 5.9% [at 11.4 µM]

Question: How did the “activity, negative = inhibition” value turn out when `Cc1ccsc1-c1nc(-c2ccccc2)c(-c2ccccc2)[nH]1` was run?
Answer: -0.505%

Question: `O=C(O)Cn1ccnc1[N+](=O)[O-]` was tested. Which activity, negative = inhibition did it give?
Answer: 0.12% [at 11.4 µM]

Question: With `NC[C@@H](O)CSCc1ccc(Cl)cc1` as the compound, how does the AC50 read?
Answer: 3.16 µM (active)

Question: With `Cc1ccc(NC(=O)CC2CS(=O)(=O)CC2CC(=O)Nc2ccc(C)c(C)c2)cc1C` (stereo not drawn) as the compound, how does the “activity, negative = inhibition” value read?
Answer: 1.23%

Question: `O=c1c(-c2cccc(Cl)c2)nc2cncnc2n1C1CC1` was tested. Which “activity, negative = inhibition” value did it give?
Answer: -3.44%

Question: Which activity, negative = inhibition does the source give for `CCN1C(=O)[C@H]2[C@H]3[C@H](O)[C@H](O)C/C(=N/OC[C@@H](O)[C@H]4O[C@H]5OC(C)(C)O[C@H]5[C@@H]4O)[C@@H]3CC[C@@H]2C1=O` here?
Answer: 7.29% [at 11.4 µM]

Question: With `COc1ccc2c(=O)cc(-c3ccncc3)oc2c1OC` as the compound, how does the “activity, negative = inhibition” value read?
Answer: 12.2% [at 11.4 µM]

Question: How did the “activity, negative = inhibition” value turn out when `N#CCCn1c(=O)cnc2cnc(OCc3ccccc3)nc21` was run?
Answer: -3.27%

Question: With `COc1ccc(/C(O)=C2/C(=O)C(=O)N(CCN3CCOCC3)C2c2ccc(C)cc2)cc1` (stereo not drawn) as the compound, how does the “activity, negative = inhibition” value read?
Answer: 29.8%

Question: `Cc1ccc(C)c(NC(=O)NCc2ccc(Cl)cc2)c1` was tested. Which AC50 did it give?
Answer: 3.98 µM (active)

Question: With `Cc1ccc(C)n1NC(=O)c1ccccc1` as the compound, how does the “activity, negative = inhibition” value read?
Answer: -10.9%

Question: For `FC(F)(F)c1ccc(/C=N/N2CCN(Cc3cccc4ccccc34)CC2)cc1`, which “activity, negative = inhibition” value is on record?
Answer: -19.8%

Question: How did the “activity, negative = inhibition” value turn out when `Cc1cnc(CNc2ncncc2-c2ccccc2C(F)(F)F)cn1` was run?
Answer: -18.3%

Question: Which “activity, negative = inhibition” value does the source give for `Cc1cc2nc(C)n(CCCN)c2cc1C` here?
Answer: -23.3%

Question: How did the activity, negative = inhibition turn out when `C=C(C)COc1ccc2c(c1)CCC1C2CC[C@]2(C)C(=O)/C(=N/O)CC12` (stereo partly drawn) was run?
Answer: 14.1% [at 11.4 µM]

Question: Which “activity, negative = inhibition” value does the source give for `CCN(CC)c1ccc(NC(=O)CSc2nnc3nc(C)cc(C)n23)cc1` here?
Answer: 12.6%

Question: Which AC50 does the source give for `CCCCN1CCC(n2c(=O)[nH]c3ccccc32)CC1` here?
Answer: 3.16 µM (active)

Question: How did the AC50 turn out when `Cc1cc(C(=O)Nc2ccc(N3CCOCC3)cc2)c2ccccc2n1` was run?
Answer: 14.1 µM (active)

Question: Which “activity, negative = inhibition” value does the source give for `COc1ccc(-c2cnnc(CCCn3ccnc3-c3ccccc3)n2)cc1` here?
Answer: -4.95% [at 11.4 µM]

Question: With `c1cncc(-c2nc(NCc3cccs3)c3ccccc3n2)c1` as the compound, how does the AC50 read?
Answer: 6.31 µM (active)

Question: How did the “activity, negative = inhibition” value turn out when `CCCCCCCCCCCCCCCCCCOC[C@@H](COP(=O)([O-])OCC[N+](C)(C)C)OC` was run?
Answer: 3.16%

Question: How did the AC50 turn out when `N#Cc1ccccc1/C=N/Nc1nc(-c2ccccc2)c2cc(Cl)ccc2n1` was run?
Answer: 0.178 µM (active)

Question: For `Cn1nc(C(F)(F)F)c(/C=N/OCc2c(Cl)cccc2Cl)c1Cl`, which “activity, negative = inhibition” value is on record?
Answer: -4.38%

Question: Which “activity, negative = inhibition” value does the source give for `CCNc1nc(NCC)nc(N(C)N)n1` here?
Answer: -24.1%

Question: For `C=CCn1c(=O)c2c(nc(-c3ccc(S(=O)(=O)O)cc3)n2C)n(C)c1=O`, which “activity, negative = inhibition” value is on record?
Answer: 7.35%

Question: With `Cc1ccccc1-n1c(=O)cc(N2CC(C)OC(C)C2)[nH]c1=O` (stereo not drawn) as the compound, how does the “activity, negative = inhibition” value read?
Answer: -2.9%

Question: With `Cn1cccc1C(=O)N1CCC2(CCN(C(=O)Nc3ccccc3)CC2)CC1` as the compound, how does the “activity, negative = inhibition” value read?
Answer: 4.24%

Question: How did the “activity, negative = inhibition” value turn out when `O=c1c(-c2cccs2)nc2cnc(Nc3ccccc3)nc2n1C[C@H]1CCCO1` was run?
Answer: 1.23%

Question: Which AC50 does the source give for `Cc1onc(-c2c(Cl)cccc2Cl)c1C(=O)Nc1ccc2c(c1)OCO2` here?
Answer: 7.08 µM (active)

Question: For `COC(=O)Cn1cc(/C=N/NC(=O)c2ccc(C#N)cc2F)c2ccccc21`, which “activity, negative = inhibition” value is on record?
Answer: -18.6%

Question: How did the “activity, negative = inhibition” value turn out when `CN1CCN(c2ncc3nc(-c4cccs4)c(=O)n(Cc4cccs4)c3n2)CC1` was run?
Answer: -8.7%

Question: How did the AC50 turn out when `COc1ccc(CNc2ccnc(-c3ccccc3OC)n2)c(OC)c1` was run?
Answer: 3.98 µM (active)

Question: How did the activity, negative = inhibition turn out when `O=C(CCCCC(=O)Nc1c(I)cc(I)c(C(=O)O)c1I)Nc1c(I)cc(I)c(C(=O)O)c1I` was run?
Answer: -0.733% [at 25.6 µM]

Question: With `CCOC(=O)c1c(-c2ccccc2)nc2ccc(Cl)cn12` as the compound, how does the “activity, negative = inhibition” value read?
Answer: -16.8%

Question: Which “activity, negative = inhibition” value does the source give for `CCCc1c(OCCCOc2ccc(OCC(=O)O)cc2)ccc(CC=O)c1O` here?
Answer: 10.9%

Question: For `CC(C)OC(=O)C(CC(=O)O)N1CCOCC1` (stereo not drawn), which “activity, negative = inhibition” value is on record?
Answer: 5.53%

Question: `COc1ccc(Oc2nc(C)cc(C)c2S(C)(=O)=O)cc1` was tested. Which “activity, negative = inhibition” value did it give?
Answer: -6.85%

Question: `O=C(Nc1ccccc1N1CCOCC1)c1cnccn1` was tested. Which “activity, negative = inhibition” value did it give?
Answer: -17.2%

Question: With `C[C@@H]1[C@H]2CC[C@@H]3[C@@H]4CC=C5C[C@@H](N(C)C)CC[C@]5(C)[C@@H]4CC[C@@]32CN1C` as the compound, how does the activity, negative = inhibition read?
Answer: -2.4% [at 25.6 µM]

Question: `COc1ccc2c(c1)c(=O)oc1c(C)c(OCC(=O)N3CCc4ccccc4C3)ccc12` was tested. Which “activity, negative = inhibition” value did it give?
Answer: -30.9%

Question: Which “activity, negative = inhibition” value does the source give for `O=C(Nc1cccc(-c2nc3ncccc3o2)c1)c1sc2ccccc2c1Cl` here?
Answer: -15.4%

Question: For `CC1(C)N=C(N)N=C(N)N1CCCCc1ccccc1`, which AC50 is on record?
Answer: 3.16 µM (active)

Question: Which “activity, negative = inhibition” value does the source give for `COc1ccc(-n2c(-c3cnccn3)n[nH]c2=S)cc1` here?
Answer: -9.31%

Question: `CC(C)C(=O)N[C@@H]1CCCN1C(=O)/C=C\c1ccccc1` was tested. Which activity, negative = inhibition did it give?
Answer: -16.8% [at 11.4 µM]

Question: `O=c1c(-c2cc(F)cc(F)c2)nc2cnc(N3CCNCC3)nc2n1Cc1cccs1` was tested. Which “activity, negative = inhibition” value did it give?
Answer: -1.74%

Question: With `CN1CCN(c2ncnc3ccc(-c4ccc5c(c4)OCO5)cc23)CC1` as the compound, how does the AC50 read?
Answer: 0.251 µM (active)

Question: How did the “activity, negative = inhibition” value turn out when `Cc1cccc(C)c1NC(=O)CCN1C(=O)C2C3CCC(C3)C2C1=O` (stereo not drawn) was run?
Answer: -0.973%

Question: Which “activity, negative = inhibition” value does the source give for `COC(=O)[C@H]1C[C@@H]1[C@H](NC(=O)c1cnccn1)c1ccccc1` here?
Answer: -5.05%

Question: Which “activity, negative = inhibition” value does the source give for `CC(=O)NC1(c2cccc(F)c2)CCN(CC(=O)NC(C)C)CC1` here?
Answer: 18.6%

Question: Which “activity, negative = inhibition” value does the source give for `COc1ccccc1NC(=O)c1sc2ncn(Cc3ccccc3C)c(=O)c2c1C` here?
Answer: -8.04%
